# Laboratory results reported in PubChem BioAssay (EPA / NIEHS).
# “And” between values parts separate entries of the source, which are not always exact repeats. Equal entries are not always repeated. Results filed as inconclusive are left out. Some structures have more than one record in an assay (separate samples or runs), and their calls can disagree. The source made the active and inactive calls. How the source made its calls: active means hit-call score of the fitted dose curve at least 0.9, where 1 is the maximum; inconclusive means response in the unintended direction; inactive means score below 0.9.
# How the values were obtained:
# [1] = ACEA_ER_AUC_viability: ACEA Biosciences xCELLigence Real-Time Cell Analysis on Estrogen Receptor Agonism for Viability (AID 2283782);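 further: continuous compound exposure with impedance area under curve over 80 h; hit means loss of impedance signal meaning reduced cell growth or viability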
# Summary of the method: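 T-47D; phenol red-free RPMI1640 + 10% CS-FBS; 8 conc., 1:4 serial, max 100 uM final, ≤0.5% DMSO; n = 2; continuous exposure; impedance monitored to 80 h post-dose; AUC vs DMSO.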
# [2] = test system: turtle Estrogen Receptor (ERa), gene 101933533; test: ATG_trERa_XSP2: Attagene TRANS-FACTORIAL Multi-Species (XSP2) HepG2 Assay for turtle Estrogen Receptor (ERa) (AID 2283812);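 further: human HepG2 liver cells transiently expressing turtle ERa-Gal4 chimeric receptor; actives raise reporter signal above DMSO so AC50 reflects agonist activity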
# Summary of the method: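 HepG2 cells transiently transfected with GAL4-UAS reporter units expressing turtle ERa-Gal4 chimera. Reporter mRNA measured after 24 h dosing by RT-PCR, fluorescent labelling and capillary electrophoresis; gain of signal fitted versus DMSO.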
# [3] = target: chicken Estrogen Receptor (ERa), ESR1 (gene 396099) (UniProt P06212); test: ATG_chERa_XSP2: Attagene TRANS-FACTORIAL Multi-Species (XSP2) HepG2 Assay for chicken Estrogen Receptor (ERa) (AID 2283817);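 further: actives raise reporter signal above DMSO so AC50 reflects ER activation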
# Summary of the method: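 Transient MRTU transfection of HepG2 → 24 h chemical dosing → TriZol RNA, oligo(dT) RT → PCR, 6-FAM primer extension, HpaI digest → CE quantitation of chicken ERa-Gal4-driven reporter mRNA. Positive direction vs DMSO.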
# AR (gene 367) [4] = target: AR (gene 367) (UniProt P10275); test: ACEA_AR_antagonist_80hr: ACEA Biosciences xCELLigence Real-Time Cell Analysis on Androgen Receptor Antagonism for Proliferation (AID 2283787);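 further: 22Rv1 human prostate cancer cells with growth followed by electrical impedance; hits lower the impedance growth signal relative to DMSO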
# Summary of the method: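 Growth-kinetic antagonist readout in 22Rv1 cells, taken 80 h after continuous compound exposure. Activity fitted as signal loss relative to DMSO negative control.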
# [5] = STM_H9_NormalizedViability: Cytotoxicity Assessment at 120 hours in the Stemina devTOX quickPredict H9 human embryonic stem cell (hESC)-based Assay (AID 2283784)
# Summary of the method: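 Pluripotent H9 hESCs were exposed, with chemical and media replaced every 24 h. Viability was read by CellTiter-Fluor fluorescence, background-corrected and normalized to the 0.1% DMSO neutral control per plate. Loss of signal was fitted.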
# [6] = ATG_M_06_XSP2: Attagene TRANS-FACTORIAL Multi-Species (XSP2) HepG2 Assay for M06 Transcription Factor (Internal Marker) (AID 2283811);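 further: internal background marker reporter mRNA measured by RT-PCR and capillary electrophoresis; hits are increases in signal above the DMSO baseline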
# Summary of the method: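 HepG2, multiplexed reporter transfection; 24 h dosing; AR stimulated with 3 nM 6-alpha-fluorotestosterone + 1.5 nM norgestrel; RNA → RT-PCR → 6-FAM primer extension → HpaI → CE. Positive direction vs DMSO.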
# [7] = target: Estrogen receptor beta (Homo sapiens) (UniProt Q92731); test: ATG_hERb_XSP2: Attagene TRANS-FACTORIAL Multi-Species (XSP2) HepG2 Assay for human Estrogen Receptor (ERb) (AID 2283813);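 further: actives raise reporter mRNA above DMSO so AC50 reflects agonist induction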
# Summary of the method: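 HepG2 cells transiently transfected with GAL4-UAS reporter units and chimeric human ERb-Gal4, 24 h exposure. Reporter mRNA quantified by RT-PCR with FAM labelling, HpaI digestion and capillary electrophoresis; gain of signal versus DMSO.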
# [8] = target: GAL4 Transcription Factor (Internal Marker), GAL4 (gene 855828) (UniProt P04386); test: ATG_GAL4_XSP2: Attagene TRANS-FACTORIAL Multi-Species (XSP2) HepG2 Assay for GAL4 Transcription Factor (Internal Marker) (AID 2283814);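 further: GAL4 reporter mRNA background control in MRTU transfected cells not a receptor target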
# Summary of the method: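 HepG2 cells transiently transfected with GAL4-UAS reporter units, stimulated with 3 nM 6-alpha-fluorotestosterone plus 1.5 nM norgestrel, dosed 24 h. Reporter mRNA by RT-PCR/capillary electrophoresis; gain-of-signal fit versus DMSO, background control.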
# [9] = test system: turtle Androgen Receptor (AR), gene 101947425; test: ATG_trAR_XSP2: Attagene TRANS-FACTORIAL Multi-Species (XSP2) HepG2 Assay for turtle Androgen Receptor (AR) (AID 2283815);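 on AC50: potency for gain of reporter signal meaning activation above DMSO baseline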
# Summary of the method: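 HepG2 cells transiently transfected with GAL4-UAS reporter units for chimeric NR-Gal4 receptors; 24 h dosing in presence of 3 nM 6-alpha-fluorotestosterone and 1.5 nM norgestrel. Reporter mRNA by RT-PCR and capillary electrophoresis, gain of signal versus DMSO.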
# [10] = target: zebrafish Estrogen Receptor (ER1), esr1 (gene 259252) (UniProt P57717); test: ATG_zfER1_XSP2: Attagene TRANS-FACTORIAL Multi-Species (XSP2) HepG2 Assay for zebrafish Estrogen Receptor (ER1) (AID 2283816)
# Summary of the method: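 HepG2 cells transiently transfected with a GAL4-UAS reporter and a chimeric zebrafish ER1-Gal4 construct, dosed 24 h. Reporter mRNA quantified by RT-PCR, labelling, HpaI digestion and capillary electrophoresis, relative to DMSO.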
# AR (gene 367) [11] = target: AR (gene 367) (UniProt P10275); test: ACEA_AR_agonist_80hr: ACEA Biosciences xCELLigence Real-Time Cell Analysis on Androgen Receptor Agonism for Proliferation (AID 2283783);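 further: hits increase impedance growth signal above DMSO baseline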
# Summary of the method: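 Androgen-driven proliferation in 22Rv1 cells is tracked as electrical impedance, taken 80 h after continuous exposure to compound (eight concentrations, 1:4 steps, maximum 100 uM final). Activity is fitted in the positive direction with DMSO as baseline.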
# chicken Estrogen Receptor (ERa), ESR1 (gene 396099), sequence (P06212 whole entry, looked up, the tested form may be a part): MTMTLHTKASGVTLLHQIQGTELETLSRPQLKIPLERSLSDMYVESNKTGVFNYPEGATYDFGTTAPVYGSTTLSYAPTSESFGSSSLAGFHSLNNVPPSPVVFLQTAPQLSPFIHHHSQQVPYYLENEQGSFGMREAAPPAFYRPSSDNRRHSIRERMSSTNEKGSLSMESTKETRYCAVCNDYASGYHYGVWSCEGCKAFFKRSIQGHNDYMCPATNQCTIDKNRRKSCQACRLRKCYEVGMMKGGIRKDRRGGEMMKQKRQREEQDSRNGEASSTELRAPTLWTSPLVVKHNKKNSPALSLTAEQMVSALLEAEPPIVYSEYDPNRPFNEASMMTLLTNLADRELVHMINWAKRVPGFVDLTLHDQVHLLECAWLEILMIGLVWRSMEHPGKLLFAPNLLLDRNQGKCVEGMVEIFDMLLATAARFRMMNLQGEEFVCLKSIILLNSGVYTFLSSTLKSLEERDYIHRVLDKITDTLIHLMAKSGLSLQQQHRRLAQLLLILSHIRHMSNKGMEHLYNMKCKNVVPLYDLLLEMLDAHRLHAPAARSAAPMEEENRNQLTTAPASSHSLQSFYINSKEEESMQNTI
# Estrogen receptor beta (Homo sapiens), sequence (Q92731 whole entry, looked up, the tested form may be a part): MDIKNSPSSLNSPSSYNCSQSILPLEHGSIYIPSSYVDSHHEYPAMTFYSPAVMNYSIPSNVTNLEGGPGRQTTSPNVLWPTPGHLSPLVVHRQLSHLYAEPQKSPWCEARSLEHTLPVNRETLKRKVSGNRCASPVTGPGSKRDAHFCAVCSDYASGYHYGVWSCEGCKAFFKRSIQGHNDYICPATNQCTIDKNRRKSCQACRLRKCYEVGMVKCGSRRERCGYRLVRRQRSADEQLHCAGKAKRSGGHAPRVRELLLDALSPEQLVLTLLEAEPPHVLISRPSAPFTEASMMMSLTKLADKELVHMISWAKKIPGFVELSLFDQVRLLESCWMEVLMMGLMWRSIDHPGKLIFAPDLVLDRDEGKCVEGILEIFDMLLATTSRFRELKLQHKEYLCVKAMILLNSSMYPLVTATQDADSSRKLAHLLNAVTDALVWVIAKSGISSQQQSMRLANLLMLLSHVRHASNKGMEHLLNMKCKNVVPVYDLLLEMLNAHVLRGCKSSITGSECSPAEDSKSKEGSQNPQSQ
# AR (gene 367), sequence (P10275 whole entry, looked up): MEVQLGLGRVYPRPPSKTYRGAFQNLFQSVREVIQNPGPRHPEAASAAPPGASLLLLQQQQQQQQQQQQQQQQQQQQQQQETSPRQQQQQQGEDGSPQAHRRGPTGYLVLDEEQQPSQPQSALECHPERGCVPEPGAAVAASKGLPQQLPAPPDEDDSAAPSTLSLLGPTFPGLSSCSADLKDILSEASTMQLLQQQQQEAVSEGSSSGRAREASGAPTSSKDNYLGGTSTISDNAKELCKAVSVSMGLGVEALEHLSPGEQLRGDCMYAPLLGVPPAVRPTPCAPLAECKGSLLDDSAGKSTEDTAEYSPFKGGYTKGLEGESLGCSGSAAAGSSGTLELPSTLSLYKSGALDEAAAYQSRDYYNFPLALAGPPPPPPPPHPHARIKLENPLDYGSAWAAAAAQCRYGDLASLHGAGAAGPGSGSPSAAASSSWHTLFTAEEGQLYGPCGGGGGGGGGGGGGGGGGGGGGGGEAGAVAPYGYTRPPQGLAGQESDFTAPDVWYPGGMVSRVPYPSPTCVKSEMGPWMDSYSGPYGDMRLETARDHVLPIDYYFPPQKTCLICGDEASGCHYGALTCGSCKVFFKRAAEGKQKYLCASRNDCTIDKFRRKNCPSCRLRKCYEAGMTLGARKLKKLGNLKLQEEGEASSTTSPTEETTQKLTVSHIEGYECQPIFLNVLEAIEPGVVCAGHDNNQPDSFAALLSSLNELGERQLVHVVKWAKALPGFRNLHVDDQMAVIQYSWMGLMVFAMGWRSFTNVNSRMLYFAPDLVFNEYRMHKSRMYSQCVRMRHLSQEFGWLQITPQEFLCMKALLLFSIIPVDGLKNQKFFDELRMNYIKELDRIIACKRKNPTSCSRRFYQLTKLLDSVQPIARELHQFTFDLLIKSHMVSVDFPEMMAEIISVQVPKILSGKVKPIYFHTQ
# GAL4 Transcription Factor (Internal Marker), GAL4 (gene 855828), sequence (P04386 whole entry, looked up, the tested form may be a part): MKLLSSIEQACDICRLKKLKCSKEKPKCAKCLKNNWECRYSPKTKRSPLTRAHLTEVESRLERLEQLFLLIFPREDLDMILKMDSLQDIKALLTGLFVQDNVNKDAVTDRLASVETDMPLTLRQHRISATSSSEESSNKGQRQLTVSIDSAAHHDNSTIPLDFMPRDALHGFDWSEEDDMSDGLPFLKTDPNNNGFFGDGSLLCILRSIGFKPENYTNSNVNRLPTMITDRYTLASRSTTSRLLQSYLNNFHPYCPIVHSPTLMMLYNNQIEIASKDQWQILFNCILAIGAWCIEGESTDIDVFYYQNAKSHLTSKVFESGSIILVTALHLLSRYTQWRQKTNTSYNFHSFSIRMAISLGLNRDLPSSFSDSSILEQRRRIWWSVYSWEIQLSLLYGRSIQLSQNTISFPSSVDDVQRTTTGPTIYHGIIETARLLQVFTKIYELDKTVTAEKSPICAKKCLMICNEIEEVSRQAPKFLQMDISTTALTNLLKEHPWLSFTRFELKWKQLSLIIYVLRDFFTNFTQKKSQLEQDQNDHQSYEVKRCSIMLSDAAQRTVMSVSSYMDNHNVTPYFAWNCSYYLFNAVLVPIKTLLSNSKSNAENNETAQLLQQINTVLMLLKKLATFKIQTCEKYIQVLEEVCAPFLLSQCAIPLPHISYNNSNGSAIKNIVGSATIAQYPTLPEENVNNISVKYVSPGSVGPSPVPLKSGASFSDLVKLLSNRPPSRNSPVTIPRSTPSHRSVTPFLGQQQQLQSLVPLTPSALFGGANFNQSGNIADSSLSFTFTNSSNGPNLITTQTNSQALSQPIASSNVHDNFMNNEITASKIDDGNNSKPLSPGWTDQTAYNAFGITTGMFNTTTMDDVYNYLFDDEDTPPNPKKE
# zebrafish Estrogen Receptor (ER1), esr1 (gene 259252), sequence (P57717 whole entry, looked up, the tested form may be a part): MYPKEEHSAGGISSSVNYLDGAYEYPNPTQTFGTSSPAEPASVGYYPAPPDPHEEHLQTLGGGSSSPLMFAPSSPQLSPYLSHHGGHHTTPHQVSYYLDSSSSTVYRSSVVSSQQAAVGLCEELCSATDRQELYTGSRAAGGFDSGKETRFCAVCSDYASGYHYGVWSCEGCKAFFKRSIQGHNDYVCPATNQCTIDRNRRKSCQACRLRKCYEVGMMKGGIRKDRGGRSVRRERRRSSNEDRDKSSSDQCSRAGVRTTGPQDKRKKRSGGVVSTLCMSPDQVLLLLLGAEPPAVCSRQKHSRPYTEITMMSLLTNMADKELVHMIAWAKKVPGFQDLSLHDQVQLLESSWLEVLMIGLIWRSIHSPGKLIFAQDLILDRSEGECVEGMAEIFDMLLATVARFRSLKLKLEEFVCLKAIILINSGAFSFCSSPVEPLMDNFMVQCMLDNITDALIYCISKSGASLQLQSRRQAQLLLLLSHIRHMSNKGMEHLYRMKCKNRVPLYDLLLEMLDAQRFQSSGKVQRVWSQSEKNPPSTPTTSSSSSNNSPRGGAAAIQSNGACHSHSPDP
smiles,measurement,setting,value
Nc1ncnc2nc[nH]c12,outcome,[1],inactive
CC1(C)C(=O)N(CO)C(=O)N1CO,outcome,[1],inactive
CCOC(=O)OC(=O)OCC,outcome,[1],inactive
Cc1ccc2c(c1)CCCN2,outcome,[1],inactive
CCCCCCCCCCCC(=O)OCC,outcome,[1],inactive
C=C(C)C(=O)OCCCCCCCCCCCC,outcome,[1],inactive
CC(C)=NNC(N)=S,AC50,[1],82.4 µM (active)
COc1nccnc1CC(C)C,outcome,[1],inactive
Cc1cc(C)n(CO)n1,outcome,[1],inactive
Nc1ccc(O)c([N+](=O)[O-])c1,AC50,[1],85.7 µM (active)
Cc1noc(NS(=O)(=O)c2ccc(N)cc2)c1C,outcome,[1],inactive
CCc1cccc(C)c1N(C(=O)CS(=O)(=O)O)C(C)COC (stereo unspecified),AC50,[1],50 µM (active)
CC(=O)/C=C/C1C(C)=CCCC1(C)C (stereo unspecified),outcome,[1],inactive
CCCCCCCCCCCCC,outcome,[1],inactive
CCCCCCCCCC[N+](C)(CCCCCCCCCC)CCC[Si](OC)(OC)OC,AC50,[1],17 µM (active)
CCOC(=O)C1=NOC(c2ccccc2)(c2ccccc2)C1,outcome,[1],inactive
Fc1ccc(Br)cc1,outcome,[1],inactive
CCCCOCCOCCOC(C)=O,outcome,[1],inactive
CC1=CP(=O)(c2ccccc2)CC1 (stereo unspecified),outcome,[1],inactive
CCc1cccc(CC)c1,outcome,[1],inactive
C=CCOC(=O)c1ccc(C(=O)OCC=C)c(C(=O)OCC=C)c1,outcome,[1],inactive
Oc1ccc(/C=C/c2cc(O)cc(O)c2)cc1,AC50,[1],20.6 µM (active)
CC(CC(C)C)=NO,outcome,[1],inactive
CC1(C)CC(O)CC(C)(C)N1[O],outcome,[1],inactive
CCCCCCO,outcome,[1],inactive
C1CCSC1,outcome,[1],inactive
CCOC(=O)CC(=O)c1ccccc1,AC50,[1],50 µM (active)
C/C=C/C=C/CCCCCCCO,AC50,[1],79.4 µM (active)
C=CC(=O)OCCCCCCCCCC,outcome,[1],inactive
CCCC=C(C=O)CC,outcome,[1],inactive
O=S(=O)(O)c1ccc(Nc2nc(Nc3ccc(C=Cc4ccc(Nc5nc(Nc6ccc(S(=O)(=O)O)cc6)nc(N(CCO)CCO)n5)cc4S(=O)(=O)O)c(S(=O)(=O)O)c3)nc(N(CCO)CCO)n2)cc1,outcome,[1],inactive
O=C(O)/C=C/c1ccccc1,outcome,[2],inactive
same,outcome,[3],inactive
CC(=O)OC1CCCCC1C(C)(C)C (stereo unspecified),outcome,AR (gene 367) [4],inactive
CCCCCCCCCCCCCCCCCCOS(=O)(=O)O,AC50,[1],75.4 µM (active)
Cc1c(C(=O)c2c[nH]n(C)c2=O)ccc(S(C)(=O)=O)c1C1=NOCC1,outcome,AR (gene 367) [4],inactive
CC(CCC(=O)O)(c1ccc(O)cc1)c1ccc(O)cc1,AC50,[5],0.0494 µM (active)
same,outcome,[6],inactive
same,outcome,[2],inactive
same,outcome,[7],inactive
same,outcome,[8],inactive
same,outcome,[9],inactive
same,AC50,[10],134 µM (active)
same,outcome,[10],inactive
same,outcome,[3],inactive
COc1ccc(-c2coc3cc(O)cc(O)c3c2=O)cc1,outcome,[6],inactive
same,AC50,[2],1.27 µM (active) and 161 nM (active)
same,AC50,[7],83.6 nM (active) and 65.3 nM (active)
same,AC50,[9],1.81 µM (active)
same,AC50,[10],4.02 µM (active) and 458 nM (active)
same,AC50,[3],1.24 µM (active) and 200 nM (active)
CCCCCCCCCCCCc1ccc(O)cc1,outcome,[6],inactive
same,AC50,[2],327 nM (active) and 57.8 nM (active)
same,outcome,[7],inactive
same,outcome,[8],inactive
same,AC50,[10],0.47 µM (active)
same,AC50,[3],526 nM (active) and 135 nM (active)
CCc1cccc(C)c1N,outcome,AR (gene 367) [4],inactive
CC1CCC(C(C)(C)S)C(=O)C1 (stereo unspecified),outcome,[1],inactive
CC(=O)OCCc1ccccc1,outcome,[1],inactive
Oc1ccccc1Cc1ccccc1O,outcome,[5],inactive
same,outcome,[6],inactive
same,AC50,[2],26.9 µM (active)
same,outcome,[2],inactive
same,AC50,[7],8.23 µM (active) and 7.6 µM (active)
same,outcome,[8],inactive
same,AC50,[10],58.4 µM (active) and 100 µM (active)
same,AC50,[3],7.64 µM (active)
same,outcome,[3],inactive
Cc1ccc(C)c(OCCCC(C)(C)C(=O)O)c1,outcome,AR (gene 367) [11],inactive
same,outcome,AR (gene 367) [4],inactive
CC(C)C(=O)OCCOc1ccccc1,outcome,[1],inactive
O=C(O)c1ccc2c(c1)C(=O)OC2=O,outcome,[1],inactive
same,outcome,AR (gene 367) [11],inactive
same,outcome,AR (gene 367) [4],inactive
CC(=O)OCc1ccccc1,outcome,[1],inactive
same,outcome,AR (gene 367) [4],inactive
CN(C)Cc1cc(CN(C)C)c(O)c(CN(C)C)c1,outcome,AR (gene 367) [11],inactive
O=C(O)c1cc(O)c2ccccc2c1O,AC50,[1],26 µM (active)
COc1ccc(C(=O)c2ccccc2)c(O)c1,outcome,[5],inactive
same,outcome,AR (gene 367) [4],inactive
same,outcome,[6],inactive
same,AC50,[2],4.74 µM (active) and 26.3 µM (active)
same,AC50,[7],26.8 µM (active)
same,outcome,[7],inactive
same,outcome,[8],inactive
same,AC50,[10],11 µM (active) and 16.7 µM (active)
same,AC50,[3],6.73 µM (active)
same,outcome,[3],inactive
CCCCCCCCCCCCCC(=O)OC(C)C,outcome,[1],inactive
same,outcome,AR (gene 367) [4],inactive
